# Test results taken from article PMC7862700, “An all-to-all approach to the identification of sequence-specific readers for epigenetic DNA modifications on cytosine”.
# Legend:
# Assay in all cases: DAPPL (digital affinity profiling via proximity ligation, sequencing); 10 mM Tris-HCl pH 7.5, 50 mM NaCl, 1 mM DTT, 4% glycerol, room temperature, 30 min; GST-TFs on glutathione beads, 16-mer random dsDNA library, 0.1% formaldehyde crosslink after washing; high values mean tight binding
# FEV = target: T1, FEV (Homo sapiens, UniProt Q99581 1-238); conditions: protein: recombinant; tags: N-terminal GST; dsDNA, one strand shown
# T1 sequence: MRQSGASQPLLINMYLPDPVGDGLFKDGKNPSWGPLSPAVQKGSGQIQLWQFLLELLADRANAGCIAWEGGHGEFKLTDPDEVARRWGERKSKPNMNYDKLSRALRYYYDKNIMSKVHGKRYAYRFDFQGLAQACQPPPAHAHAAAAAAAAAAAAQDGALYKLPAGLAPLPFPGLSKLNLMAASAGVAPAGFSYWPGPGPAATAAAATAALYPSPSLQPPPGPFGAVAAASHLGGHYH
# Procedure, shortened: (§1)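 Human transcription factors carrying a GST fusion were produced in yeast, bound to glutathione beads, tagged with DNA barcodes and pooled together with a tag-only sample. Each pool was held with 200 nmole of a random double-stranded 16-mer DNA library in Tris/NaCl/DTT/glycerol buffer for 30 min at room temperature, then washed, crosslinked in 0.1% formaldehyde, proximity-ligated with BsaI/T4 ligase (1 h, 37 °C), PCR-amplified and sequenced on an Illumina NextSeq500. Binding signal is the read frequency of each hexamer for a given factor divided by its frequency in the tag-only sample.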
# ETV5 = ETV5 (Homo sapiens, UniProt P41161 1-510); conditions: protein: recombinant; tags: N-terminal GST; dsDNA, one strand shown
# Procedure, shortened: as §1
# HSF1 = HSF1 (Homo sapiens, UniProt Q00613 1-529); conditions: protein: recombinant; tags: N-terminal GST; chain copies: 3; dsDNA, one strand shown
# Procedure, shortened: as §1
# SPIC = target: T2, SPIC (Homo sapiens, UniProt Q8N5J4 1-248); conditions: protein: recombinant; tags: N-terminal GST; dsDNA, one strand shown
# T2 sequence: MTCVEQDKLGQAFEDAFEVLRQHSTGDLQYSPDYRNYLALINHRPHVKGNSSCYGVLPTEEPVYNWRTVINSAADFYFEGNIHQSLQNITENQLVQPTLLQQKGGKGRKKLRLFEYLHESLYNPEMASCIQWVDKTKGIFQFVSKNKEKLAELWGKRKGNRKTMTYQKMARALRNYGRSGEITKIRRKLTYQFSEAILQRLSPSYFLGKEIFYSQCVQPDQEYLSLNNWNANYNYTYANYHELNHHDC
# Procedure, shortened: as §1
# ELF4 = ELF4 (Homo sapiens, UniProt Q99607 1-663); conditions: protein: recombinant; tags: N-terminal GST; dsDNA, one strand shown
# Procedure, shortened: as §1
# ELK4 = target: T3, ELK4 (Homo sapiens, UniProt P28324-2 1-405); conditions: protein: recombinant; tags: N-terminal GST; dsDNA, one strand shown
# T3 sequence: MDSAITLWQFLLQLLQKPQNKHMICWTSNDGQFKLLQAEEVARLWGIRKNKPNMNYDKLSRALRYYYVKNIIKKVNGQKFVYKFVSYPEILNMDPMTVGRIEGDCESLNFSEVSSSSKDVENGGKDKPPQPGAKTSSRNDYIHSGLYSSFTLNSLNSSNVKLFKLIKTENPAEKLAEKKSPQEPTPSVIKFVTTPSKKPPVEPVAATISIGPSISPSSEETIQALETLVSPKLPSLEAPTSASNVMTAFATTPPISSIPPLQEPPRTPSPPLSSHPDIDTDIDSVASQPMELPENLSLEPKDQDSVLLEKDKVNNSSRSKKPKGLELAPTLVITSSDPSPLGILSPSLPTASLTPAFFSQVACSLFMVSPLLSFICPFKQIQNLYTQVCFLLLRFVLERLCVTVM
# Procedure, shortened: as §1
# ETV2 = target: T4, ETV2 (Homo sapiens, UniProt O00321 1-342); conditions: protein: recombinant; tags: N-terminal GST; dsDNA, one strand shown
# T4 sequence: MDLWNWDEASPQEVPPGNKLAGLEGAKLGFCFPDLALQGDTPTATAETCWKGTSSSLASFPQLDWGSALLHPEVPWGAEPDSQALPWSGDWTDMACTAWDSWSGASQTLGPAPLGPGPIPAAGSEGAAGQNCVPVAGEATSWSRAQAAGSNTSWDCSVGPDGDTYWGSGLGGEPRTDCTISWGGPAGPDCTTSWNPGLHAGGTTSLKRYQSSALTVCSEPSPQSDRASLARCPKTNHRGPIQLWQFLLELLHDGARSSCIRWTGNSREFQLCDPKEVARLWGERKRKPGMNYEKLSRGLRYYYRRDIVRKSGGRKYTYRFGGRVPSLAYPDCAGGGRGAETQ
# Procedure, shortened: as §1
# ELF3 = target: T5, ELF3 (Homo sapiens, UniProt P78545 1-371); conditions: protein: recombinant; tags: N-terminal GST; dsDNA, one strand shown
# T5 sequence: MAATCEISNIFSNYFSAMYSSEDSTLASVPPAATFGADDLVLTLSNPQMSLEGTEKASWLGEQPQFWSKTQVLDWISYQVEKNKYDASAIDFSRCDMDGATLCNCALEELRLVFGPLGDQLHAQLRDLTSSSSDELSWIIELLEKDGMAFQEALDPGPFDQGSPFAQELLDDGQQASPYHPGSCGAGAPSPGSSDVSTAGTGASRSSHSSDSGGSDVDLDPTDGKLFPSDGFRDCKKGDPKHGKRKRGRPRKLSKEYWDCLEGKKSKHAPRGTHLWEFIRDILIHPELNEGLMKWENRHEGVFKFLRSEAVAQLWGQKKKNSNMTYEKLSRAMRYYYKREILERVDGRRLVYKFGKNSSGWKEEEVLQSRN
# Procedure, shortened: as §1
# CRX = CRX (Homo sapiens, UniProt O43186 1-299); conditions: protein: recombinant; tags: N-terminal GST; dsDNA, one strand shown
# Procedure, shortened: as §1
# ETV1 = ETV1 (Homo sapiens, UniProt P50549 1-477); conditions: protein: recombinant; tags: N-terminal GST; dsDNA, one strand shown
# Procedure, shortened: as §1
# ERF = target: T6, ERF (Homo sapiens, UniProt P50548 1-548); conditions: protein: recombinant; tags: N-terminal GST; dsDNA, one strand shown
# T6 sequence: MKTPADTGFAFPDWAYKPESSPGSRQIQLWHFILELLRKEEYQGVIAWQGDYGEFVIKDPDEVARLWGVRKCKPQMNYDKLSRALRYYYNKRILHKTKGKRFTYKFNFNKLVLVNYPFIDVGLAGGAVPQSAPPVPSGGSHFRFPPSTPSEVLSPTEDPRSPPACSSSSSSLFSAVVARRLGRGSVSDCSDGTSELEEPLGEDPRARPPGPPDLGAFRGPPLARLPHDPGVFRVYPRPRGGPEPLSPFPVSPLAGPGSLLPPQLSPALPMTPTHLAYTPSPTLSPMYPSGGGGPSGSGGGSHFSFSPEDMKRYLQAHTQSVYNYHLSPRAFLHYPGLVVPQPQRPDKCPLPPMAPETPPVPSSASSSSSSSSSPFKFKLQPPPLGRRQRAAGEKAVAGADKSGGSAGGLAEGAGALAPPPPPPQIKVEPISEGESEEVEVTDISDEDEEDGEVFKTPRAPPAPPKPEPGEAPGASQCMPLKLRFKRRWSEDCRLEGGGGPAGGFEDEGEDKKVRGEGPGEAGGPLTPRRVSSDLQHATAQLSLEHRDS
# Procedure, shortened: as §1
# ETV3L = target: T7, ETV3L (Homo sapiens, UniProt Q6ZN32 1-361); conditions: protein: recombinant; tags: N-terminal GST; dsDNA, one strand shown
# T7 sequence: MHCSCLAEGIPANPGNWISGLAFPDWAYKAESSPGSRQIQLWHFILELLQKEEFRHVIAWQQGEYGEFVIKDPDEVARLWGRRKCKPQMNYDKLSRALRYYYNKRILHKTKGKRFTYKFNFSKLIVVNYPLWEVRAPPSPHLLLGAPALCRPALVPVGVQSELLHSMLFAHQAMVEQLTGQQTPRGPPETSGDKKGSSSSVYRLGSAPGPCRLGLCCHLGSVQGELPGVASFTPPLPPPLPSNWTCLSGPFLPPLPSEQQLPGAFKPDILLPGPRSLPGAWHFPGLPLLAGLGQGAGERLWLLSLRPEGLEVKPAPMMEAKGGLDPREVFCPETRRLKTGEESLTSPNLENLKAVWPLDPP
# Procedure, shortened: as §1
# ETS2 = target: T8, ETS2 (Homo sapiens, UniProt P15036 1-469); conditions: protein: recombinant; tags: N-terminal GST; dsDNA, one strand shown
# T8 sequence: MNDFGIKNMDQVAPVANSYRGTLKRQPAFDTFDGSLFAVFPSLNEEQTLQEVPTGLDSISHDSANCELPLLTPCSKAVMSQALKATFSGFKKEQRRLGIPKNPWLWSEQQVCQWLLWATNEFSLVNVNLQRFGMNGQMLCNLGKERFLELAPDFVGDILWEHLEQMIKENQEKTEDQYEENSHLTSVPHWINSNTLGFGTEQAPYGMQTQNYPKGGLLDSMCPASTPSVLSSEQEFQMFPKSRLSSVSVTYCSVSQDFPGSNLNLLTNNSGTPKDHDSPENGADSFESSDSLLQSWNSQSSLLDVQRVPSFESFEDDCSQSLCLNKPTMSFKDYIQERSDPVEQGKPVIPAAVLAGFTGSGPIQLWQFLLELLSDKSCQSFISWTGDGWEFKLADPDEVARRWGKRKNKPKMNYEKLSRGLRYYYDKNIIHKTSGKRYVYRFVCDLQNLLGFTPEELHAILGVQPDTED
# Procedure, shortened: as §1
# SPDEF = target: T9, SPDEF (Homo sapiens, UniProt O95238 1-335); conditions: protein: recombinant; tags: N-terminal GST; dsDNA, one strand shown
# T9 sequence: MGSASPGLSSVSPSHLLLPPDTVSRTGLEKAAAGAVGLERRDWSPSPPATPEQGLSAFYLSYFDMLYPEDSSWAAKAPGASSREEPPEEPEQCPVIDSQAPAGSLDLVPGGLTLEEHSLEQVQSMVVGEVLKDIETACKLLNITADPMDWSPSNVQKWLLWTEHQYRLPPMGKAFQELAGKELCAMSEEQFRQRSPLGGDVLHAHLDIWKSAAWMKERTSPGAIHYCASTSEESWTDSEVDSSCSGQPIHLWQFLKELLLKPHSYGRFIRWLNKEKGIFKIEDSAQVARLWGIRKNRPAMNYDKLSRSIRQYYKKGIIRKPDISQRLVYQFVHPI
# Procedure, shortened: as §1
# ETV7 = target: T10, ETV7 (Homo sapiens, UniProt Q9Y603 1-341); conditions: protein: recombinant; tags: N-terminal GST; dsDNA, one strand shown
# T10 sequence: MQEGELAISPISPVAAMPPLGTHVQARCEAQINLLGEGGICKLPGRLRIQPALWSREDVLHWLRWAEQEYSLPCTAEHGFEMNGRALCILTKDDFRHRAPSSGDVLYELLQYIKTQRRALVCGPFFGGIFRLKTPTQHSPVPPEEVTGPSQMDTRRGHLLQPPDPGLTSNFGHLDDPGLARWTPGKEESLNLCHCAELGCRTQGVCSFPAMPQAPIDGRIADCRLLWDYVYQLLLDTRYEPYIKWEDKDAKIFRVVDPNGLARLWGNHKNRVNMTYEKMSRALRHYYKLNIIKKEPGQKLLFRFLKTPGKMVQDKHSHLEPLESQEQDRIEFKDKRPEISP
# Procedure, shortened: as §1
# ELF5 = target: T11, ELF5 (Homo sapiens, UniProt Q9UKW6-2 1-255); conditions: protein: recombinant; tags: N-terminal GST; dsDNA, one strand shown
# T11 sequence: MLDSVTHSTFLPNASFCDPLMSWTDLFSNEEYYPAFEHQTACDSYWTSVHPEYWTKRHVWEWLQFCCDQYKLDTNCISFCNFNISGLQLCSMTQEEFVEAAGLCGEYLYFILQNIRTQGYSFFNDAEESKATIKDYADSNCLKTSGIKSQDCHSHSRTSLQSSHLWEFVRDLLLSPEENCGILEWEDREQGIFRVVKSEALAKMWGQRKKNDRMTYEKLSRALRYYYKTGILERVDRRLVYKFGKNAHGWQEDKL
# Procedure, shortened: as §1
# ETV3 = target: T12, ETV3 (Homo sapiens, UniProt P41162-2 1-143); conditions: protein: recombinant; tags: N-terminal GST; dsDNA, one strand shown
# T12 sequence: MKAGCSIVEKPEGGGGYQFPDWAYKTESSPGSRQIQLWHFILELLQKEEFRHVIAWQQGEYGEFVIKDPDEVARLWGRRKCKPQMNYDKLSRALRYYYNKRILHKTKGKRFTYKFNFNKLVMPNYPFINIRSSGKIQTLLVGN
# Procedure, shortened: as §1
# ETV6 = ETV6 (Homo sapiens, UniProt P41212 1-452); conditions: protein: recombinant; tags: N-terminal GST; dsDNA, one strand shown
# Procedure, shortened: as §1
# Chain of HSF1 (Q00613 whole entry): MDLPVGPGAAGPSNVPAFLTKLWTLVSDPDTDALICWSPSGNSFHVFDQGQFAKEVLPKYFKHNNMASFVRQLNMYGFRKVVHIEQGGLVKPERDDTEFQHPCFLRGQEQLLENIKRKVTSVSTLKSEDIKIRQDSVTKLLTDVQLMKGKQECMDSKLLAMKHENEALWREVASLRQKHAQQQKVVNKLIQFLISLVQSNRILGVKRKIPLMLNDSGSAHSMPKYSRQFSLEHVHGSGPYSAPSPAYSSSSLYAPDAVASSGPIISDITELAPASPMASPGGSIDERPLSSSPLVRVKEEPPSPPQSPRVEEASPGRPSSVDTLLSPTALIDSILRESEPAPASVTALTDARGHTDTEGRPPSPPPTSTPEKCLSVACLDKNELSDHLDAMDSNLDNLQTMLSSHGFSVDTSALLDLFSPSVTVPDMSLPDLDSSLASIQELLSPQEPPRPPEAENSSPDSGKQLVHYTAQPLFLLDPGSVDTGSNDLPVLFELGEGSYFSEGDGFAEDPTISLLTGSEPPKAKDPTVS
# Chain of CRX (O43186 whole entry): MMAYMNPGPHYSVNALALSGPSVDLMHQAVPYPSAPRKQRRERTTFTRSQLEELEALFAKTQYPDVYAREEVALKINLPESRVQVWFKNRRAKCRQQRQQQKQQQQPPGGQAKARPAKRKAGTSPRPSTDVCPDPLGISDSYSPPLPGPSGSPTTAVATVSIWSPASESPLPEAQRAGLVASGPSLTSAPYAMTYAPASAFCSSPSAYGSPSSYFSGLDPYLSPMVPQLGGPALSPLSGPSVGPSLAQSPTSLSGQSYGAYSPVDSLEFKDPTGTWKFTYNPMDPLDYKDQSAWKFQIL
# Chain of ELF4 (Q99607 whole entry): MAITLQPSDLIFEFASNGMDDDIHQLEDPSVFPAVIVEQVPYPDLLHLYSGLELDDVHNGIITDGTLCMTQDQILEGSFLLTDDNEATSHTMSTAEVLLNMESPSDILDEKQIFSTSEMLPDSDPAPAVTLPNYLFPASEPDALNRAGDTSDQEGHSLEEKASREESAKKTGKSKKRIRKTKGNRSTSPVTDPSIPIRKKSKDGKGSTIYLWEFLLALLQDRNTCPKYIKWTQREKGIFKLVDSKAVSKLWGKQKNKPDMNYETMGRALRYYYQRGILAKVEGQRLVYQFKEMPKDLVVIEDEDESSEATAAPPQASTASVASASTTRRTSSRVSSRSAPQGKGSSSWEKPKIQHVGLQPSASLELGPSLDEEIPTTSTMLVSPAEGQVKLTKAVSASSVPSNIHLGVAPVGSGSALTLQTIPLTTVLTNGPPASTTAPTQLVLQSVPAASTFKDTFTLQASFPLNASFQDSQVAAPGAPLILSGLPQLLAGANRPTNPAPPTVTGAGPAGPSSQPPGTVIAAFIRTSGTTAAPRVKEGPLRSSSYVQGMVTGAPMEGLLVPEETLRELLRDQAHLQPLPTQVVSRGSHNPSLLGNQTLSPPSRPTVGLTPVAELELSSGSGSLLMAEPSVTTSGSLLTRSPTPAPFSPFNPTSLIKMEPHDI
# Chain of ETV6 (P41212 whole entry): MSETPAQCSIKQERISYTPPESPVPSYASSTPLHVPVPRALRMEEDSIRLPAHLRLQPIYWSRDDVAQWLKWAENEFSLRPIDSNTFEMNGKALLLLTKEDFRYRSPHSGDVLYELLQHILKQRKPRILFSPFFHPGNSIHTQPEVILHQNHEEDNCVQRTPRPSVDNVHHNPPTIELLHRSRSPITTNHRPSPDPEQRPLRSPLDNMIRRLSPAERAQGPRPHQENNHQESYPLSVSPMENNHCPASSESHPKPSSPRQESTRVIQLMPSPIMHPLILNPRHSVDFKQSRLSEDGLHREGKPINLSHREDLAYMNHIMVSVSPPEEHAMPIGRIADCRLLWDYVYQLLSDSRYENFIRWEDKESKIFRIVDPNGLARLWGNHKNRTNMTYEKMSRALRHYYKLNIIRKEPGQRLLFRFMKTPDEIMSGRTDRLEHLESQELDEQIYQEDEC
# Chain of ETV1 (P50549 whole entry): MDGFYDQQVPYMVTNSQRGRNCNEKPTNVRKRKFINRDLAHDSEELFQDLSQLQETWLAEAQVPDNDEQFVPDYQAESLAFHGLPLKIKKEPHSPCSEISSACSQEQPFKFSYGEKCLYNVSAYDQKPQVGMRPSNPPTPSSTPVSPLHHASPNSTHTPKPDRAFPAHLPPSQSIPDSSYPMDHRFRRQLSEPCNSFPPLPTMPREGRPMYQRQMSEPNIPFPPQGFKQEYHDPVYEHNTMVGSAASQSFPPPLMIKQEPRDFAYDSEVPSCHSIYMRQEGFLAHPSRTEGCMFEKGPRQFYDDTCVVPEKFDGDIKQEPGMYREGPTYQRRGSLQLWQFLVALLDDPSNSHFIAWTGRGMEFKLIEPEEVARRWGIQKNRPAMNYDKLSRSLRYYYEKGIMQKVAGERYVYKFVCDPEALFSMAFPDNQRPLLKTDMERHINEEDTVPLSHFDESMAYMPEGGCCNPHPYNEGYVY
# Chain of ETV5 (P41161 whole entry): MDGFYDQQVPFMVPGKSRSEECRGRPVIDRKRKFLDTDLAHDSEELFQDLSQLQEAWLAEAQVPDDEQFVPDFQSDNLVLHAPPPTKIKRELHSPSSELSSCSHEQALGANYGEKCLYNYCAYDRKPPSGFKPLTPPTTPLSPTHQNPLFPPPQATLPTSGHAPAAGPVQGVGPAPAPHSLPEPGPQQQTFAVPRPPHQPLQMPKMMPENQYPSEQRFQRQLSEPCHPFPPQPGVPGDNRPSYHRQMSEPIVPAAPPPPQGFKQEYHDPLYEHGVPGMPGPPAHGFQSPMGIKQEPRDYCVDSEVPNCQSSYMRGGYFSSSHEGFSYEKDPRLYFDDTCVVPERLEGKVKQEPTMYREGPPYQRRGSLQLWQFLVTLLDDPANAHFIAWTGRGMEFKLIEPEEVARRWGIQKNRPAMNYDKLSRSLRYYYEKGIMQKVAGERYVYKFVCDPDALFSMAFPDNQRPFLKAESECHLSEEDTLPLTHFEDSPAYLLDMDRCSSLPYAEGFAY
sequence,measurement,setting,value
GTTTCC,binding signal,FEV,"3.32 fold enrichment (6-mer frequency, TF over GST control)"
same,binding signal,ETV5,"3.01 fold enrichment (6-mer frequency, TF over GST control)"
same,binding signal,HSF1,"1.42 fold enrichment (6-mer frequency, TF over GST control)"
same,binding signal,SPIC,"2.6 fold enrichment (6-mer frequency, TF over GST control)"
same,binding signal,ELF4,"2.56 fold enrichment (6-mer frequency, TF over GST control)"
same,binding signal,ELK4,"2.16 fold enrichment (6-mer frequency, TF over GST control)"
same,binding signal,ETV2,"2.42 fold enrichment (6-mer frequency, TF over GST control)"
same,binding signal,ELF3,"2.55 fold enrichment (6-mer frequency, TF over GST control)"
same,binding signal,CRX,"1.08 fold enrichment (6-mer frequency, TF over GST control)"
same,binding signal,ETV1,"2.65 fold enrichment (6-mer frequency, TF over GST control)"
same,binding signal,ERF,"2.49 fold enrichment (6-mer frequency, TF over GST control)"
same,binding signal,ETV3L,"2.7 fold enrichment (6-mer frequency, TF over GST control)"
same,binding signal,ETS2,"2.82 fold enrichment (6-mer frequency, TF over GST control)"
same,binding signal,SPDEF,"2.75 fold enrichment (6-mer frequency, TF over GST control)"
same,binding signal,ETV7,"2.86 fold enrichment (6-mer frequency, TF over GST control)"
same,binding signal,ELF5,"3.9 fold enrichment (6-mer frequency, TF over GST control)"
same,binding signal,ETV3,"3.01 fold enrichment (6-mer frequency, TF over GST control)"
same,binding signal,ETV6,"3.24 fold enrichment (6-mer frequency, TF over GST control)"
